# Bioassay records (PubChem)
# HT1080 IDH1KD tx – toxicity to HT-1080 IDH1 knockdown cells (counter line). HT-1080 IDH1 knockdown viability, ATP luminescence, 48 h. 360,000 compounds, 2% hits. AID 686971. Potency, µM (highest dose often 46.1 µM), for inactives: at the top dose activity, negative = toxicity, most hits filed as cytotoxic;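 also: potency is read from the fitted curve at half-maximal effect; 0% = DMSO wells and -100% = cell-free medium wells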
#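 Viability of IDH1-knockdown HT-1080 fibrosarcoma cells was assessed by CellTiter-Glo after 48 h at 37 °C with titrated compound; concentration-effect curves were classified by fit quality and response size.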
# TDP1 cell noCPT – qHTS for Inhibitors of human tyrosyl-DNA phosphodiesterase 1 (TDP1): qHTS in cells in absence of CPT | DT40 Tdp1-/- hTDP1 cells, no CPT, ATP luminescence, 48 h | 420,000 compounds, 15% hits | Potency, µM (titrated, usually from 46.2 µM), inactives show at the highest dose activity change, negative = growth inhibition, actives largely listed as inhibitors | AID 686978, 2013; also: potency is read from the fitted curve at half-maximal effect; nearly all actives have a fitted effect of over 55% in size
#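 No-CPT arm: Tdp1-/-;hTDP1 DT40 cells (400/well) plus compounds, incubated ≥48 hr at 37 °C. Readout CellTiter-Glo luminescence.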
# IL-1B inflam inh – inflammasome signaling inhibition, IL-1 beta readout; 360,000 compounds, 4.7% hits; AID 743279; activity change, % at 57.5 µM; THP-1 LPS/ATP IL-1B secretion, AlphaLISA, 16 h; stronger effect = lower value; in the data active = activity change below about -50%; inconclusive = mostly about -30% to -49%
#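 Secreted IL-1B measured by AlphaLISA bead assay after 16 h compound exposure of THP-1 cells; compounds (final up to 57.5 uM) added 1 h before LPS (250 ng/mL) and ATP (1.25 mM) stimulation; lower signal means less secretion.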
# TDP1 cell CPT – DT40-hTDP1 cell growth loss with CPT | Potency, µM (doses to about 46.2 µM), for the others: top-dose activity change, negative = growth inhibition, most hits filed as inhibitors | AID 686979 | 420,000 compounds, 12% hits | chicken DT40 Tdp1-/-;hTDP1 cells + 20 nM CPT, ATP luminescence, 48 h; also: potency is read from the fitted curve at half-maximal effect; nearly all actives have a fitted effect of over 55% in size
#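 Chicken DT40 Tdp1-/- cells stably complemented with human TDP1 were seeded at 400 cells/well in medium containing 20 nM camptothecin, exposed to pin-transferred compounds, and grown at 37 °C for at least 48 hr. Viability was read as ATP luminescence.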
# HT1080NT lethal – kills 2HG-producing HT-1080-NT fibrosarcoma cells; HT-1080-NT fibrosarcoma viability, CellTiter-Glo ATP luminescence, 48 h; AID 686970; 360,000 compounds, 1.6% hits; Potency, µM (highest dose often 46.1 µM), for inactives: at the highest dose activity, negative = less viability, usual class: cytotoxic;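 also: NT is the 2HG producing partner of a matched IDH1 knockdown line; potency is read from the fitted curve at half-maximal effect; 0% = DMSO-treated cells and -100% = media-only wells without cells; nearly all actives have a fitted effect of over 55% in size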
#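 HT-1080-NT; 750 cells/well; 5% FBS RPMI; 48 h compound, 37 degrees C; CellTiter-Glo luminescence; curve fitting and curve-class assignment.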
# Numbers without * were called inactive; i = inactive; ? = inconclusive; · = no result given; [ ] = remark or other dose. Shown are actives, neighbours in structure and some others; about 19% of the full set was active somewhere. Unless noted, calls follow the shape of the dose curve; as a rule, active = well fitted curve in the direction sought with a large enough effect; inconclusive = small, poorly fitted or top-dose-only effect, or another doubt; inactive = no such curve, though single readings can be large; an effect the other way counts as inactive or inconclusive. Unless noted, % is scaled to controls: 0 for no effect and ±100 for the full control effect.
SMILES,HT1080 IDH1KD tx,TDP1 cell noCPT,IL-1B inflam inh,TDP1 cell CPT,HT1080NT lethal
Cc1cc(C)cc(OCC(=O)OCC(=O)N(CC(C)C)c2c(N)n(Cc3ccccc3)c(=O)[nH]c2=O)c1,3%,-24%,-7,4%,5%
CC(=O)N1C(=O)C2(C(C#N)=C(N)Oc3cc(C)oc(=O)c32)c2ccccc21 (configuration not stated),2%,-8%,-12,-1%,3%
CC(Oc1ccc2c(=O)c(-c3ccc(Cl)cc3)c(C(F)(F)F)oc2c1)C(=O)O (configuration not stated),5%,6%,20,1%,-13%
CN1C(=O)c2ccccc2Cc2c(NCc3ccccc3)ncnc21,-19%,?,38,?,-10%
Cc1ccccc1-n1ncc2c1CC(C)(C)CC2NC(=O)CSc1ccncc1 (configuration not stated),0%,16µM*,-9,?,7%
CC1CCCCN1CCCNC(=O)CN1C(=O)c2cccnc2Oc2ccc(Cl)cc21 (configuration not stated),-7%,15%,-24,-10%,-1%
CC(C)C(=O)Nc1nc2cc3c(cc2s1)OCO3,6%,4.6µM*,19,5.2µM*,6%
Cc1cccc(N2CCN(CCCNC(=O)C3CCCN(c4ncnc5c4nc4n5CCCCC4)C3)CC2C)c1 (configuration not stated),16µM*,12µM*,-77*,?,21µM*
CC(=O)N1c2ccc(S(=O)(=O)NCCC(=O)Nc3ccc(OC(F)(F)F)cc3)cc2CC1C (configuration not stated),0%,?,21,18µM*,1%
CC(C)[C@H](NC(=O)c1ccccc1)C(=O)OCc1nnc(-c2ccccc2)o1,27%,23µM*,34,?,15%
COc1ccc(C(=O)NCC(=O)NCC(=O)OCC(=O)C(C)(C)C)cc1,13%,1%,25,-3%,9%
COC(=O)c1ccc2nc(-c3ccc(C#N)cc3)c(Cc3ccsc3)n2c1,-19%,23µM*,-6,?,-6%
COc1cccc(/C=N/N2CCN(C3c4ccccc4-c4ccccc43)CC2)c1O,1%,16µM*,-6,?,-2%
CCCCCCSc1ccc([C@H]2N[C@@](CC(C)C)(C(=O)OC)[C@H]3C(=O)N(C)C(=O)[C@@H]23)cc1OC,-10%,18µM*,-53*,?,-15%
Cc1nnc(SCCn2c(N(C)Cc3ccccc3)nc3c2c(=O)[nH]c(=O)n3C)s1,-3%,-13%,-8,-15%,3%
COc1ccc(NC(=O)COC(=O)CC2CCCC2)cc1,-27%,-3%,11,23%,-18%
O=S(=O)(c1ccc2ccccc2c1)N(CC1CO1)c1ccccc1 (configuration not stated),-24%,?,-8,13µM*,?
CCc1cccc(C)c1Nc1c(-c2cccs2)nc2ncccn12,·,16µM*,·,?,·
COC(=O)c1ccc(OC(=O)/C=C/c2ccco2)cc1,2%,-19%,16,3%,2%
COC(=O)C1=C(CS(=O)(=O)c2ccccc2)NC(=O)NC1c1ccccc1 (configuration not stated),26%,7%,10,-1%,30%
Cc1n[nH]c(=O)nc1N/N=C/c1ccco1,0%,-1%,0,8%,-18%
Cc1cc(C)cc(NC(=O)c2nnn(Cc3cc(C)ccc3C)c2N)c1,?,?,0,21µM*,-24%
CCOc1ccc(NC(=S)N(CCOC)C(C)c2cccnc2)cc1 (configuration not stated),2%,-22%,7,15%,-2%
COc1cc2c(c(OC)c1OC)-c1c(cc3c(c1OC)OCO3)C[C@H](C)[C@@](C)(O)C2,14%,-19%,-17,-16%,16%
CNC(=O)c1cc2c(-c3ccccc3)nn(C)c2s1,1%,21µM*,-11,?,-5%
SMILES,HT1080 IDH1KD tx,TDP1 cell noCPT,IL-1B inflam inh,TDP1 cell CPT,HT1080NT lethal
Cc1sc(NC(=S)NC(=O)C2CCCCC2)c(C(N)=O)c1C,-24%,-6%,17,-8%,-5%
Cc1ccc(-c2nc(C)sc2CC(=O)OCC(=O)Nc2cccc([N+](=O)[O-])c2)cc1,-18%,-28%,33,-22%,-8%
CCOC(=O)c1c(C)c(C(=O)N2CCN(c3ccccc3)CC2)c(C)n1C,-7%,-25%,-69*,-21%,0%
O=C(CCCSc1nc2ccccc2[nH]1)N1CCN(c2ccccc2)CC1,1%,?,9,?,3%
COc1ccc(/C=C2\SC(=O)N(CC(=O)Nc3ccc(F)cc3)C2=O)cc1O,-23%,15µM*,?,?,-1%
CN(CC(=O)Nc1ccc(Cl)c(C(F)(F)F)c1)S(=O)(=O)c1cnc[nH]1,5%,15µM*,12,15µM*,6%
O=C(Nc1ccccc1)c1cccc(Cn2cc(C(F)(F)F)ccc2=O)c1,-6%,21µM*,-4,?,3%
COc1ccc(-c2onc(C)c2C)cc1S(=O)(=O)N1CCN(c2ccc(Cl)cc2)CC1,·,8%,·,7%,·
COC(=O)c1cccc(C(=O)N2CCc3c(cnc(C)c3CNC(=O)/C=C/c3cccs3)C2)c1,·,-5%,·,9%[9.04 µM],·
CCN1CC(CN(C)Cc2cn(-c3ccc(C)cc3)nc2-c2ccc(F)cc2)CC1=O (configuration not stated),-17%,?,-21,?,-16%
CN(C)c1ccc(CNC(=O)C2CCCN(S(=O)(=O)c3ccc4c(ccn4C)c3)C2)cc1 (configuration not stated),·,21µM*,·,16µM*,·
O=[N+]([O-])c1ccc(S(=O)(=O)Nc2nc3ccccc3nc2Nc2ccccc2)cc1,0%,2.9µM*,-73*,3.3µM*,6%
Cc1ccc(S(=O)(=O)NCC(c2cccnc2)N2CCc3ccccc32)cc1 (configuration not stated),1%,?,-1,?,-10%
O=C1CCCN1c1ccc(C(=O)N(Cc2nnc(-c3ccc(Cl)cc3)o2)C2CC2)cc1,9%,?,-14,?,19%
COc1cccc(Oc2cn[nH]c2-c2ccc(OC)cc2O)c1,?,?,-18,?,?
Cc1nc(Nc2ccccc2C(F)(F)F)sc1C(=O)N(C)C,-9%,?,-52*,-2%,6%
Cc1cc(SCC(=O)NC(=O)NCc2ccco2)nc2c(C)cccc12,?,29µM*,15,?,-27%
N=c1sccn1CC(=O)Nc1cccc(S(=O)(=O)N2CCCCCC2)c1,-18%,21µM*,-2,?,0%
O=C1CCSC2(C(=O)N(Cc3ccc(F)cc3)c3ccccc32)N1c1ccccc1 (configuration not stated),·,8.2µM*,·,7.3µM*,·
